# Source: PubChem
# Rows were chosen to be rich in hits. Some 7.5% of all compounds tested hit in one or more screens of this group.
# NPC1 promoter act: qHTS Assay for NPC1 Promoter Activators. Huh7 NPC1 promoter luciferase reporter, 24 h. Potency, µM (titrated, usually from 9.22 µM), without a hit: at the highest dose activation, most hits filed as activators. 320,000 compounds, 2.4% hits. AID 485313, 2010; further: % of control where 0% means no effect; nearly all actives have a fitted effect of over 60% in size
#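 Huh7 cells stably carrying NPC1 promoter–luciferase, plated in Opti-MEM with 10% FBS for 2 h, were exposed to compound in DMSO for 24 h at 37 °C; luciferase reagent was added for 10 min and luminescence read.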
# SMN2 splice up: qHTS Assay for Enhancers of SMN2 Splice Variant Expression; 210,000 compounds, 2.8% hits; Potency, µM (doses to about 46.1 µM), for the others: top-dose activity change, positive = activation, hits mostly activators; HEK293 SMN2-luciferase splicing reporter, luminescence, 30-36 h; AID 1458, 2008; further: % of control where 0% means no effect; nearly all actives have a fitted effect of over 55% in size
#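 qHTS luciferase splicing reporter: luminescence rises when SMN2 exon 7 is included in transfected HEK293 cells. Compound exposure lasted 30-36 h at 37C, with 4.5 mM final sodium butyrate as control, followed by a ONE-Glo read.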
# FLuc modulator: qHTS profiling assay for firefly luciferase inhibitor/activator using purifed enzyme and Km concentrations of substrates (counterscreen for miR-21 project); Luciferin 4-monooxygenase (Photinus pyralis), P08659; purified FLuc, Km substrates, luminescence inhibition; Potency, µM (series often up to 57.5 µM), for inactives: at the top dose activity change, negative = inhibition, most hits filed as inhibitors; 360,000 compounds, 6.9% hits; AID 588342, 2011;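 further: plate controls were vehicle for no effect and reference inhibitor for full effect; nearly all actives have a fitted effect of over 55% in size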
# Target sequence (P08659 whole entry, looked up): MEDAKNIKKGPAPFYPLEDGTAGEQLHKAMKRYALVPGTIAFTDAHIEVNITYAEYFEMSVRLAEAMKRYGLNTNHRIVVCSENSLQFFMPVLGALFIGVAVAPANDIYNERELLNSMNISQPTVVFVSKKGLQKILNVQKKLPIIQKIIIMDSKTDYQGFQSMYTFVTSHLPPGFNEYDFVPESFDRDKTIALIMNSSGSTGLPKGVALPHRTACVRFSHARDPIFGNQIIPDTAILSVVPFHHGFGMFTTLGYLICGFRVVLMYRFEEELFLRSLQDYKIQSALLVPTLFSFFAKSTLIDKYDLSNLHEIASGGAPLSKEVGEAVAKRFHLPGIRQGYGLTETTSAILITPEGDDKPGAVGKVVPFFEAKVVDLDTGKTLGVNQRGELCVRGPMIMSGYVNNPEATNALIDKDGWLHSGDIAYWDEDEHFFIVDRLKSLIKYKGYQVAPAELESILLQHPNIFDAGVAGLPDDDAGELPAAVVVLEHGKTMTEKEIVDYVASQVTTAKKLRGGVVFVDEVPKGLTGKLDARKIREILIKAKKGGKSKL
#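 Biochemical qHTS of compounds, final roughly 60 µM downward over six points, against 10 nM purified firefly luciferase using Km concentrations of substrates (10 uM D-luciferin, 10 uM ATP) in Tris acetate pH 7.5 buffer; luminescence output.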
# Rab9 prom act: qHTS Assay for Rab9 Promoter Activators; Potency, µM (doses to about 9.22 µM), for the others: top-dose activation, negative = inhibition, usual class: activators; 320,000 compounds, 2.8% hits; AID 485297, 2010; Huh7 Rab9 promoter-luciferase reporter, luminescence, 24 h; further: % of control where 0% means no effect; nearly all actives have a fitted effect of over 60% in size
#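 Huh7 cells stably carrying a Rab9 promoter-luciferase reporter, 1500 cells per well in OP-MEM I with 10% FBS, treated with compound 24 hours at 37C. Luciferase activity read by luminescence after 10 minutes with Amplite reagent.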
# KinaseGlo FLuc: Counterscreen for Luciferase (Kinase-Glo TM) Inhibition | Luciferin 4-monooxygenase (Photuris pensylvanica), Q27757 | Kinase-Glo luciferase, ATP luminescence, 8 min | Potency, µM (titrated, usually from 38.3 µM), without a hit: at the top dose activity change, negative = inhibition, hits mostly inhibitors | 200,000 compounds, 0.28% hits | AID 1379, 2008; further: on the % scale 0 is the no-effect control and ±100 the full control effect; nearly all actives have a fitted effect of over 60% in size
#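 Luminescence was the read-out, taken after 8-minute incubation at ambient temperature. Luciferase turned over luciferin with 10 uM ATP in imidazole pH 7.2 buffer containing KCl, MgCl2, Tween 20 and BSA.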
# ELG1 genotox: qHTS screen for small molecules that induce genotoxicity in human embryonic kidney (HEK293T) cells expressing luciferase-tagged ELG1. Potency, µM (top dose mostly 46 µM), inactives show at the highest dose activity change, positive = activation, hits mostly activators. HEK293T ELG1-luciferase reporter, luminescence, 16 h. 330,000 compounds, 1.3% hits. AID 504466, 2011; further: % of control where 0% means no effect; nearly all actives have a fitted effect of over 60% in size
#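 Genotoxic stress is detected as increased luminescence from luciferase-tagged ELG1 in HEK293T cells, measured with ONE-Glo after a 16 hr treatment at 37 °C.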
# An asterisk follows results filed as active; ? = inconclusive; / = not tested or not shown. The call rests on the fitted dose curve; in most records, active means well fitted curve in the direction sought with a large enough effect; inconclusive means small, poorly fitted or top-dose-only effect, or another doubt; inactive means no such curve, though single readings can be large; an effect the other way counts as inactive or inconclusive. Potency means the concentration at half of the fitted maximal effect.
SMILES,NPC1 promoter act,SMN2 splice up,FLuc modulator,Rab9 prom act,KinaseGlo FLuc,ELG1 genotox
COC(=O)c1c(NC(=O)c2ccco2)sc(C)c1C,9.1%,?,0.8%,-2.9%,5.6%,3.7%
O=C(CSc1nncn2c1cc1sccc12)Nc1ccccc1C(F)(F)F,/,/,-5.7%,/,/,/
CCCNC(=O)OCCC12CC3CC(CC(C3)C1)C2,15.9%,7.2%,12µM*,16.5%,-2.2%,?
O=C(OCc1ccccc1)c1ccc(-c2nnn(Cc3ccccc3F)n2)cc1,/,3.8%,-5.2%,/,/,/
O=C(Nc1ccc2nc(SCC(=O)N3CCCC3)sc2c1)c1cccc(F)c1,/,/,2.0%,/,/,/
COc1cccc2[nH]c3ccccc3c(=O)c12,2.7%,/,16.9µM*,5.8%,/,0.4%
CCOc1ccc(C2=NNC(c3cccs3)=Nc3ccc(OC)cc32)cc1,-4.2%,4.1%,21.3µM*,-1.4%,-6.6%,-3.0%
COc1ccc(S(=O)(=O)n2ccc(-c3ccc(OCCN(C)c4ccccn4)cc3)n2)cc1,-12.6%,-35.6%,0.8%,-14.6%,-2.5%,-9.7%
O=C(Nc1cc(-c2nc3ncccc3o2)ccc1Cl)c1ccc([N+](=O)[O-])o1,-10.6%,/,0.8%,11.8%,/,-0.7%
Cc1cc(C(=O)N2CCN(c3cc(Cl)ccc3C)CC2)c2c(C)nn(-c3ccccc3)c2n1,/,/,3.0%,/,/,/
O=C(Cc1ccc(Cl)cc1)Nc1nc2ccccc2[nH]1,1.9%,22.1%,-1.8%,2.9%,-6.1%,16.0%
Cc1ccnc(NC(=O)c2cccs2)c1,3.55µM*,?,15.1µM*,2.24µM*,?,?
CC(=O)c1ccc(OCc2cc(C(=O)N3CCC(Oc4ccccc4C)CC3)no2)cc1,?,/,19µM*,?,/,14.9%
O=C(O)c1ccccc1C(=O)Nc1ccc(Br)c2cccnc12,-0.9%,2.0%,23.9µM*,2.9%,5.0%,5.6%
Fc1ccccc1OCC1CCCN(Cc2nc(CC3CC3)no2)C1 (stereo not given),-4.8%,/,-14.4%,-5.7%,-1.2%,-0.5%
O/N=C/c1ccc(OCc2ccccc2)c(Cl)c1,?,11.2µM*,4.78µM*,3.55µM*,0.4%,16.4µM*
Cc1nn(-c2ccc(N3CCCCC3)nn2)c(C)c1CCC(=O)Nc1cccc(F)c1,2.82µM*,/,4.78µM*,3.98µM*,/,?
COc1cc(/C=C/C(=O)OCC(=O)Nc2cc(S(=O)(=O)N(C)C)ccc2Cl)ccc1O,0.1%,/,?,-4.5%,/,0.7%
COc1cc(C(=O)NCc2nc3cccnc3n2Cc2ccc(C)cc2)cc(OC)c1OC,/,/,-1.4%,/,/,/
Cc1cc(C)cc(OCC(=O)Nc2cccc(-c3nc4ccccc4[nH]3)c2)c1,/,17.1%,10.7µM*,/,/,/
Cc1ccc(NC2Sc3ccccc3NC2=O)cc1Cl (stereo not given),-0.1%,/,19µM*,0.1%,/,-0.5%
CCOc1ccc(OCC)c(Nc2ccc3cc(S(=O)(=O)N4CCCC4)ccc3n2)c1,/,/,1.2%,/,/,/
CSc1ccc(CNC(=O)Cn2c(-c3cccs3)cc3cc(F)ccc32)cc1,/,/,-1.8%,/,/,/
COc1cc(NC(=O)c2ccnnc2)cc(C(=O)Nc2cccc(C(F)(F)F)c2)c1,0.0%,/,19µM*,1.9%,/,-2.0%
Cc1ccc(C(=O)NN=CC(=O)c2ccccc2)c(C)c1,/,/,/,/,/,2.31µM*
SMILES,NPC1 promoter act,SMN2 splice up,FLuc modulator,Rab9 prom act,KinaseGlo FLuc,ELG1 genotox
Cc1ccccc1CNC(=O)c1ccc(CSc2nc3cccnc3n2Cc2ccccc2)cc1,/,/,1.5%,/,/,/
Cc1cccc(OCCOC(=O)CN2C(=O)NC3(CCCC3)C2=O)c1,-9.4%,/,-0.8%,6.1%,/,0.4%
COc1ccc(-c2nc3ccccc3nc2-c2ccc(OC)c(OC)c2)cc1OC,0.6%,/,4.5%,6.9%,/,3.5%
O=C(CCN1C(=O)c2ccccc2C1=O)NCCC1=CCCCC1,?,13.9%,21.3µM*,2.51µM*,7.8%,29.9%
O=C(Cc1cccs1)Nc1nnc(SCC(=O)N2CCCCC2)s1,-1.3%,23.5%,1.1%,-2.3%,-4.4%,-7.2%
Cc1ccc(S(=O)(=O)Nc2ccc(-c3cn4ccc(C)cc4n3)cc2)cc1,-2.4%,/,?,12.1%,/,-3.9%
CNS(=O)(=O)c1cn(CC(=O)N2CCN(c3cccc(Cl)c3)CC2)cc1S(=O)(=O)NC,/,/,4.0%,/,/,/
NC(N)=Nc1nc2cc([N+](=O)[O-])ccc2o1,-1.3%,/,?,8.9%,-2.7%,10.2%
Cc1ccc(OCCCC(=O)Nc2nc3ccccc3[nH]2)cc1,7.1%,9.5%,2.5%,2.8%,2.9%,0.1%
COc1cccc(N/C=C/c2onc(C)c2[N+](=O)[O-])c1,?,?,-2.8%,2.51µM*,-0.1%,?
CCOc1cc(/C=N/O)ccc1OCc1ccc(C)cc1,0.3%,24.6%,?,18.3%,-2.1%,?
CCn1cc2nc(SCC(=O)Nc3ccc(OC)c(OC)c3)n(Cc3ccc(OC)cc3)c(=O)c2n1,-0.7%,/,16.9µM*,7.7%,/,6.8%
CCOc1ccccc1NC(=O)CCn1c(-c2ccc(OC)cc2)cc(C(C)=O)c1C,/,/,-9.1%,/,/,/
O=C(c1cc(-c2ccc(Cl)cc2)nc2ccccc12)N1CCOCC1,1.1%,/,19µM*,6.4%,/,-13.0%
Brc1ccc(NC2=Nc3ccccc3CC2)cc1,3.16µM*,10µM*,3.79µM*,?,-12.2%,17.6%
CC1(C)O[C@H]2[C@@H](O1)[C@@H](C(=O)Nc1ccc(F)c(F)c1)O[C@@H]1OC(C)(C)O[C@@H]12,/,-6.0%,-1.0%,/,/,/
Oc1c(Br)cc(Br)cc1-c1nc2ccccc2s1,/,-4.4%,7.57µM*,/,/,/
CNc1ccccc(-c2ccc3ccccc3n2)c1=O,?,11.2µM*,9.53µM*,3.55µM*,-4.3%,?
O=[N+]([O-])c1ccc(N=Nc2ccc(O)cc2O)cc1,1.1%,-16.4%,6.01µM*,13.1%,?,10.1%
CCN(Cc1nc(-c2ccc(OC)cc2)oc1C)S(=O)(=O)c1ccc(Cl)cc1,/,/,0.5%,/,/,/
COc1ccc(C(=O)n2nc(-c3ccc(Cl)cc3)nc2NCc2ccco2)cc1,/,9.2%,-2.5%,/,/,/
Cn1cc(Br)c(C(=O)N/N=C/c2cccc(OC3CSC3)c2)n1,0.2%,6.3%,19µM*,12.9%,-9.6%,7.6%
O=[N+]([O-])c1ccc(Nc2ccccc2)nc1,-1.3%,2.5%,-3.1%,2.4%,3.8%,5.2%
COc1cc(OC)cc(-c2cc(NC(C)=O)n[nH]2)c1,1.7%,13.3%,?,-1.7%,5.9%,10.0%
